# Results: PubChem BioAssay (EPA / NIEHS)
# Results filed as inconclusive are left out. Activity calls are given as the source filed them. The calls were made as follows: active = hit-call score of the fitted dose curve at least 0.9, where 1 is the maximum; inconclusive = response in the unintended direction; inactive = score below 0.9.
# Molecular target: Peroxisome proliferator-activated receptor gamma (Homo sapiens) (UniProt P37231)
# Assay: ATG_PPARg_TRANS: Attagene TRANS-FACTORIAL HepG2 Assay for human Peroxisome Proliferator-activated Receptor-gamma (PPARg) (AID 2283007)
# Experimental: ATG_TRANS is a cell-based, multiplexed-readout assay that uses HepG2, a human liver cell line, with measurements taken at 24 hours after chemical dosing in a 24-well plate.ATG_PPARg_TRANS is one of 30 assay component(s) measured or calculated from the ATG_TRANS assay. It is designed to make measurements of mRNA induction, a form of inducible reporter, as detected with fluorescence intensity signals by Reverse transcription polymerase chain reaction (RT-PCR) and Capillary electrophoresis technology.Data from the assay component ATG_PPARg_TRANS was analyzed into 1 assay endpoint. This assay endpoint, ATG_PPARg_TRANS, was analyzed in the positive analysis fitting direction relative to DMSO as the negative control and baseline of activity. Using a type of inducible reporter, measures of mRNA for gain-of-signal activity can be used to understand the reporter gene at the transcription factor-level as they relate to the gene PPARG. Furthermore, this assay endpoint can be referred to as a primary readout, because this assay has produced multiple assay endpoints where this one serves a reporter gene function. To generalize the intended target to other relatable targets, this assay endpoint is annotated to the nuclear receptor intended target family, where the subfamily is non-steroidal.
# Human liver HepG2 cells are transiently transfected with multiple reporter transcription units (MRTUs) in 6-well plates using FuGene 6 reagent (Roche; 3 ml FuGene/1 mg DNA). The MRTU constructs are regulated by a cis-regulating element (promoter). […] A major difference between the CIS and TRANS system is that in CIS activities of endogenous TFs are measured, whereas the TRANS assay evaluates changes in activities of exogenous, chimeric NR-Gal4 proteins. […] At the end of 24 hour incubation, total RNA was isolated using TriZol reagent (Invitrogen). The isolated RNA is then reverse-transcribed using oligo(dT) primer and Mo-MLV reverse transcriptase (Invitrogen) with DNAse I (Ambion) treatment for 30 min. The one-tenth of the produced cDNA was amplified by PCR using Taq DNA polymerase (Invitrogen) and two reporter sequence-specific primers. The PCR products were fluorescently labeled by primer extension with 6-arboxyfluorescein (6-FAM) 5'-labeled reporter sequence-specific primer (2 min at 95 C, 20 s at 68 C and 10 min at 72 C) and these products were digested with 5U of HpaI (New England Biolabs) for 2h at 37 C. The fragments were purified using Qiaquick PCR columns (Qiagen), analyzed on an ABI 3130xL genetic analyzer (Applied Biosystems) with peak positions identified by using a set of X-rhodamine (ROX)-labeled MapMarker1000 molecular weight standards (BioVentures). The raw capillary electrophoresis data was processed using Attagraph software (Attagene).
# Peroxisome proliferator-activated receptor gamma (Homo sapiens), sequence (P37231 whole entry, looked up): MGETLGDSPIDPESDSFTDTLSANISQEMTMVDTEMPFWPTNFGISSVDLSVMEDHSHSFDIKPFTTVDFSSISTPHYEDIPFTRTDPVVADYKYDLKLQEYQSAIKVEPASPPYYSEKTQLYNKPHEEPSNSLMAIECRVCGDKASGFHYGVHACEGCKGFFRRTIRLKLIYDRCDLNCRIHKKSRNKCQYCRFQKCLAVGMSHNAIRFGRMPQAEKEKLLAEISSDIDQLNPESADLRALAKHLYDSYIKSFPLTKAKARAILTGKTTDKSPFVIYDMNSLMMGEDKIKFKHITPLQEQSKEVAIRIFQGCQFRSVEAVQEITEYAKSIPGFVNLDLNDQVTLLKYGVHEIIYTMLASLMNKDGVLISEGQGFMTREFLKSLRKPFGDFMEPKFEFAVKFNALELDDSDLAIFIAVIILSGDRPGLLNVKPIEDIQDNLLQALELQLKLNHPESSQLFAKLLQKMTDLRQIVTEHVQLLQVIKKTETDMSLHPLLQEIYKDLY
SMILES,outcome,AC50
Nc1ccc(S(=O)(=O)Nc2cnc3ccccc3n2)cc1,inactive,–
CC1(C)S[C@@H]2[C@H](NC(=O)[C@H](N)c3ccccc3)C(=O)N2[C@H]1C(=O)O,inactive,–
O=S(=O)(O)c1cccc2ccccc12,inactive,–
CN(C)Cc1cc(C(C)(C)C)c(O)c(C(C)(C)C)c1,inactive,–
CC(C)CC(=O)CC(C)CC(C)C (stereo not given),inactive,–
Nc1nnc(-c2ccc([N+](=O)[O-])o2)o1,inactive,–
CC1=C(CC(=O)O)c2cc(F)ccc2/C1=C\c1ccc(S(C)=O)cc1 (stereo not given),–,24.2 µM (active)
Oc1ccc(Oc2ccccc2)cc1,–,28 µM (active)
CC(C)n1c(/C=C/[C@@H](O)C[C@@H](O)CC(=O)O)c(-c2ccc(F)cc2)c2ccccc21,–,5.07 µM (active)
CCCC(=O)OC,inactive,–
CN(C)CCCN1c2ccccc2CCc2ccc(Cl)cc21,inactive,–
Clc1ccc(Sc2cc(Cl)c(Cl)cc2Cl)cc1,inactive,–
Sc1nc2ccccc2s1,–,31 µM (active)
CCCc1c(OCCCCc2nn[nH]n2)ccc(C(C)=O)c1O,–,5.65 µM (active)
CC/C=C\CC1=C(C)CCC1=O,–,23.9 µM (active)
CCCCOC(=O)COc1ccc(Cl)cc1Cl,inactive,–
OCCOCCOCCOCCOCCO,inactive,–
CC1=C(CC=O)C(C)(C)CCC1,inactive,–
Oc1ccc(Cl)cc1C1CCCC1,–,33.4 µM (active)
O=C(c1ccccc1)c1ccccc1O,inactive,–

SMILES,outcome,AC50
CCCCCC1CCCC(=O)O1 (stereo not given),inactive,–
CCOC(=O)c1ccccc1,inactive,–
CCOc1ccc2c(c1)C(C)CC(C)(C)N2 (stereo not given),inactive,–
Cc1ccnc(N)c1,inactive,–
CCCC(=O)OC/C=C(\C)CCC=C(C)C,inactive,–
CC(C)(Oc1ccc(Cl)cc1)C(=O)O,–,69.3 µM (active)
CCCOCCC,inactive,–
CCCCCC[C@@H](O)C/C=C\CCCCCCCC(=O)O,–,27.4 µM (active)
O=C(CC(C(=O)OC1CCCCC1)S(=O)(=O)O)OC1CCCCC1 (stereo not given),–,47.7 µM (active)
OCCN(CCO)c1cccc(Cl)c1,inactive,–
CCCC[N+]1(C)CCCC1,inactive,–
CC(=O)c1nccs1,inactive,–
Cc1cc(O)cc(C)c1Cl,inactive,–
CCCCCCCCCCC1CO1 (stereo not given),inactive,–
C=C(C)C(=O)OCCCCCC,inactive,–
COCCCN,inactive,–
O=C(O)c1cc(Cl)cc(Cl)c1O,–,100 µM (active)
CC[N+](CC)(CC(=O)Nc1c(C)cccc1C)Cc1ccccc1,inactive,–
C[Si](C)(C)O[Si](C)(C)O[Si](C)(C)C,inactive,–
c1cc(N(CC2CO2)CC2CO2)ccc1Cc1ccc(N(CC2CO2)CC2CO2)cc1 (stereo not given),inactive,–
